Results filed as inconclusive are left out. Calls of active or inactive are those of the source. Unless noted, calls come from the whole dose curve; as a rule, active = well fitted curve in the direction sought with a large enough effect; inconclusive = small, poorly fitted or top-dose-only effect, or another doubt; inactive = no such curve, though single readings can be large; an effect the other way counts as inactive or inconclusive.
Assays:
[1] = target: Ubiquitin carboxyl-terminal hydrolase 1 (Homo sapiens) (UniProt O94782); assay: Inhibitors of USP1/UAF1: Pilot qHTS (AID 504865);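 note: rhodamine fluorescence freed from ubiquitin-rhodamine substrate followed over time; top concentration of the series differs between compounds; % is set by controls: 0 for no effect and ±100 for the full control effect; nearly all actives have a fitted effect of over 35% in size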
Sequence of Ubiquitin carboxyl-terminal hydrolase 1 (Homo sapiens) (O94782 whole entry, looked up): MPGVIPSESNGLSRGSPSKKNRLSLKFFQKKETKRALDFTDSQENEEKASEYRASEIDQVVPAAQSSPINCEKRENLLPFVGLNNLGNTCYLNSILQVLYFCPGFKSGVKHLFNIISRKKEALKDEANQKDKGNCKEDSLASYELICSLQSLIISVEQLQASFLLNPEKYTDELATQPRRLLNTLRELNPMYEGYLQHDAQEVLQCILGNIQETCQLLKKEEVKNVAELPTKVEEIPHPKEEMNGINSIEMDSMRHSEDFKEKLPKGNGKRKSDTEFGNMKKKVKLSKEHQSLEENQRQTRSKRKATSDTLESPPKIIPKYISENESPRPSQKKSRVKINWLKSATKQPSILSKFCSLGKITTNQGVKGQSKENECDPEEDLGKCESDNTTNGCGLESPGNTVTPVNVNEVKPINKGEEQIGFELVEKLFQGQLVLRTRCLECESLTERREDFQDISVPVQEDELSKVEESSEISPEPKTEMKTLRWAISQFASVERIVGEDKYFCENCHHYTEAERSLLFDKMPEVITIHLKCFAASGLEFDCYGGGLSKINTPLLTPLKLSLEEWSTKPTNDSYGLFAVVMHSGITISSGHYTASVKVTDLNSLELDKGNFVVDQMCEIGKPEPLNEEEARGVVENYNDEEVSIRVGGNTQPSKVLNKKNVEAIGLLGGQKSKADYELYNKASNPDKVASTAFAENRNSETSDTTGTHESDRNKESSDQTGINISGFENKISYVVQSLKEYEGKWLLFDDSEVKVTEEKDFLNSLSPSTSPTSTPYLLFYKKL
Outline: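 Kinetic fluorescence assay: 1nM USP1/UAF1, 15 min compound preincubation, then 150nM Ub-Rho; 480/540 nm.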

[2] = target: Luciferin 4-monooxygenase (Photinus pyralis) (UniProt P08659); assay: Biochemical firefly luciferase enzyme assay for NPC (AID 624030);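 note: purified P. pyralis luciferase at 10 nM with luciferin and ATP substrate; 0% = DMSO and -100% = full luciferase inhibition by PTC124 control; nearly all actives have a fitted effect of over 70% in size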
Sequence of Luciferin 4-monooxygenase (Photinus pyralis) (P08659 whole entry, looked up): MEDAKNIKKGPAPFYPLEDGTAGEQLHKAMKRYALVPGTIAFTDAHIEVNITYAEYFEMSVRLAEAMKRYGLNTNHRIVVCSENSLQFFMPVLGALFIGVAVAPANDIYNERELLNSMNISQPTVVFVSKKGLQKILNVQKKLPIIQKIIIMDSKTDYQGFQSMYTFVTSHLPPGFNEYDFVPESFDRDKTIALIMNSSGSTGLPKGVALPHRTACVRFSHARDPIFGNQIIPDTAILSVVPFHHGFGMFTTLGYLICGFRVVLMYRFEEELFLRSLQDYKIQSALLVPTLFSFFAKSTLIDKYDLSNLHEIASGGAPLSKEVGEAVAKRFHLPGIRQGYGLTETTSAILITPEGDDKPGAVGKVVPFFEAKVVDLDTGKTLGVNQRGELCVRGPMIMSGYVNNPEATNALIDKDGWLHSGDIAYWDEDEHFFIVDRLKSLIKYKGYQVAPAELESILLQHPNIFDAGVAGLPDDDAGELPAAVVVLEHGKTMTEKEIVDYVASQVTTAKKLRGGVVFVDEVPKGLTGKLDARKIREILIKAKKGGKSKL
Outline: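 Direct inhibition of firefly luciferase enzyme (10 nM final, 50 mM Tris Acetate) assessed by luminescence within 5 minutes. Percent activity scaled between DMSO and PTC124 positive control, with concentration-effect curves classified by fit quality and response.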

[3] = S16 Schwann cell viability assay (CellTiter-Glo assay) (AID 624031);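 note: cellular ATP luminescence as a viability measure; plate controls were DMSO-treated cells for no effect and cell-free wells for full effect; nearly all actives have a fitted effect of over 70% in size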
Outline: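 CellTiter-Glo ATP luminescence counter-screen in untransfected S16 rat Schwann cells, 24h compound exposure at 37 degree Celsius after overnight seeding (500-750 cells/well); response scaled between cell-free wells and DMSO (0% activity), curves classed by r2 and magnitude.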

[4] = S16 Schwann cell PMP22 intronic element firefly luciferase assay (AID 624032);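 note: plate controls were DMSO for no effect and PTC124 positive control mean for full effect; nearly all actives have a fitted effect of over 30% in size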
Outline: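 Luciferase reporter of PMP22 intronic-element expression in stably transfected S16 rat Schwann cells, read by ONE-Glo luminescence after 24 h compound exposure at 37 C. Activity scaled between DMSO (0%) and positive-control PTC124; concentration-effect curves quality-classified.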

[5] = S16 Schwann cell PMP22 intronic element beta-lactamase assay (AID 624044; calls by dose curve;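 note: 0% = DMSO and -100% = potassium clavulanate positive control; nearly all actives have a fitted effect of over 15% in size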)
Outline: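 Beta-lactamase reporter under a PMP22 intronic regulatory element in stable S16 rat Schwann cells; 24 h compound exposure. 460 nm blue signal normalized between DMSO (0%) and potassium clavulanate, with 535 nm FRET tracking viability; curves classed by r2 and response.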

[6] = qHTS profiling for inhibitors of Plasmodium falciparum proliferation (AID 504749);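 note: 0% = DMSO vehicle and full inhibition = artemisinin control; nearly all actives have a fitted effect of over 60% in size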; settings: P. falciparum in erythrocytes, SYBR Green DNA, 72 h, at 28.7 µM (top of the series)
Outline: (§1)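 In a 72 h erythrocytic culture (37 C, humidified, 5% CO2) at 2.5% hematocrit and 0.3% starting parasitemia, compounds were tested; SYBR Green I in detergent lysis buffer stained parasite DNA overnight.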

3D7 = assay: as above; settings: P. falciparum in erythrocytes, SYBR Green DNA, 72 h; series mostly up to 28.7 µM
Outline: as §1

7G8 = assay: as above; settings: P. falciparum in erythrocytes, SYBR Green DNA, 72 h; series mostly up to 28.7 µM
Outline: as §1

AA1029 = assay: as above; settings: P. falciparum in erythrocytes, SYBR Green DNA, 72 h; series mostly up to 28.7 µM
Outline: as §1

AS120 = assay: as above; settings: P. falciparum in erythrocytes, SYBR Green DNA, 72 h; series mostly up to 28.7 µM
Outline: as §1

ATS189 = assay: as above; settings: P. falciparum in erythrocytes, SYBR Green DNA, 72 h; series mostly up to 28.7 µM
Outline: as §1

ATS95 = assay: as above; settings: P. falciparum in erythrocytes, SYBR Green DNA, 72 h; series mostly up to 28.7 µM
Outline: as §1

C2A = assay: as above; settings: P. falciparum in erythrocytes, SYBR Green DNA, 72 h; series mostly up to 28.7 µM
Outline: as §1

CP185 = assay: as above; settings: P. falciparum in erythrocytes, SYBR Green DNA, 72 h; series mostly up to 28.7 µM
Outline: as §1

CP191 = assay: as above; settings: P. falciparum in erythrocytes, SYBR Green DNA, 72 h; series mostly up to 28.7 µM
Outline: as §1

CP192 = assay: as above; settings: P. falciparum in erythrocytes, SYBR Green DNA, 72 h; series mostly up to 28.7 µM
Outline: as §1

CP194 = assay: as above; settings: P. falciparum in erythrocytes, SYBR Green DNA, 72 h; series mostly up to 28.7 µM
Outline: as §1

CP201 = assay: as above; settings: P. falciparum in erythrocytes, SYBR Green DNA, 72 h; series mostly up to 28.7 µM
Outline: as §1

CP203 = assay: as above; settings: P. falciparum in erythrocytes, SYBR Green DNA, 72 h; series mostly up to 28.7 µM
Outline: as §1

CP211 = assay: as above; settings: P. falciparum in erythrocytes, SYBR Green DNA, 72 h; series mostly up to 28.7 µM
Outline: as §1

CP215 = assay: as above; settings: P. falciparum in erythrocytes, SYBR Green DNA, 72 h; series mostly up to 28.7 µM
Outline: as §1

CP217 = assay: as above; settings: P. falciparum in erythrocytes, SYBR Green DNA, 72 h; series mostly up to 28.7 µM
Outline: as §1

CP237 = assay: as above; settings: P. falciparum in erythrocytes, SYBR Green DNA, 72 h; series mostly up to 28.7 µM
Outline: as §1

CP238 = assay: as above; settings: P. falciparum in erythrocytes, SYBR Green DNA, 72 h; series mostly up to 28.7 µM
Outline: as §1

CP247 = assay: as above; settings: P. falciparum in erythrocytes, SYBR Green DNA, 72 h; series mostly up to 28.7 µM
Outline: as §1

CP250 = assay: as above; settings: P. falciparum in erythrocytes, SYBR Green DNA, 72 h; series mostly up to 28.7 µM
Outline: as §1

CP252 = assay: as above; settings: P. falciparum in erythrocytes, SYBR Green DNA, 72 h; series mostly up to 28.7 µM
Outline: as §1

CP256 = assay: as above; settings: P. falciparum in erythrocytes, SYBR Green DNA, 72 h; series mostly up to 28.7 µM
Outline: as §1

CP260 = assay: as above; settings: P. falciparum in erythrocytes, SYBR Green DNA, 72 h; series mostly up to 28.7 µM
Outline: as §1

CP262 = assay: as above; settings: P. falciparum in erythrocytes, SYBR Green DNA, 72 h; series mostly up to 28.7 µM
Outline: as §1

CP265 = assay: as above; settings: P. falciparum in erythrocytes, SYBR Green DNA, 72 h; series mostly up to 28.7 µM
Outline: as §1

CP266 = assay: as above; settings: P. falciparum in erythrocytes, SYBR Green DNA, 72 h; series mostly up to 28.7 µM
Outline: as §1

CP268 = assay: as above; settings: P. falciparum in erythrocytes, SYBR Green DNA, 72 h; series mostly up to 28.7 µM
Outline: as §1

CP269 = assay: as above; settings: P. falciparum in erythrocytes, SYBR Green DNA, 72 h; series mostly up to 28.7 µM
Outline: as §1

CP286 = assay: as above; settings: P. falciparum in erythrocytes, SYBR Green DNA, 72 h; series mostly up to 28.7 µM
Outline: as §1

CP291 = assay: as above; settings: P. falciparum in erythrocytes, SYBR Green DNA, 72 h; series mostly up to 28.7 µM
Outline: as §1

CP297 = assay: as above; settings: P. falciparum in erythrocytes, SYBR Green DNA, 72 h; series mostly up to 28.7 µM
Outline: as §1

CP305 = assay: as above; settings: P. falciparum in erythrocytes, SYBR Green DNA, 72 h; series mostly up to 28.7 µM
Outline: as §1

CP315 = assay: as above; settings: P. falciparum in erythrocytes, SYBR Green DNA, 72 h; series mostly up to 28.7 µM
Outline: as §1

CP325 = assay: as above; settings: P. falciparum in erythrocytes, SYBR Green DNA, 72 h; series mostly up to 28.7 µM
Outline: as §1

CP329 = assay: as above; settings: P. falciparum in erythrocytes, SYBR Green DNA, 72 h; series mostly up to 28.7 µM
Outline: as §1

CP335 = assay: as above; settings: P. falciparum in erythrocytes, SYBR Green DNA, 72 h; series mostly up to 28.7 µM
Outline: as §1

DIV14 = assay: as above; settings: P. falciparum in erythrocytes, SYBR Green DNA, 72 h; series mostly up to 28.7 µM
Outline: as §1

DIV17 = assay: as above; settings: P. falciparum in erythrocytes, SYBR Green DNA, 72 h; series mostly up to 28.7 µM
Outline: as §1

DIV30 = assay: as above; settings: P. falciparum in erythrocytes, SYBR Green DNA, 72 h; series mostly up to 28.7 µM
Outline: as §1

Dd2 = assay: as above; settings: P. falciparum in erythrocytes, SYBR Green DNA, 72 h; series mostly up to 28.7 µM
Outline: as §1

ECU = assay: as above; settings: P. falciparum in erythrocytes, SYBR Green DNA, 72 h; series mostly up to 28.7 µM
Outline: as §1

FAB9 = assay: as above; settings: P. falciparum in erythrocytes, SYBR Green DNA, 72 h; series mostly up to 28.7 µM
Outline: as §1

GB4 = assay: as above; settings: P. falciparum in erythrocytes, SYBR Green DNA, 72 h; series mostly up to 28.7 µM
Outline: as §1

HB3 = assay: as above; settings: P. falciparum in erythrocytes, SYBR Green DNA, 72 h; series mostly up to 28.7 µM
Outline: as §1

ICS = assay: as above; settings: P. falciparum in erythrocytes, SYBR Green DNA, 72 h; series mostly up to 28.7 µM
Outline: as §1

JCK = assay: as above; settings: P. falciparum in erythrocytes, SYBR Green DNA, 72 h; series mostly up to 28.7 µM
Outline: as §1

N140 = assay: as above; settings: P. falciparum in erythrocytes, SYBR Green DNA, 72 h; series mostly up to 28.7 µM
Outline: as §1

P93_24 = assay: as above; settings: P. falciparum in erythrocytes, SYBR Green DNA, 72 h; series mostly up to 28.7 µM
Outline: as §1

P94_40 = assay: as above; settings: P. falciparum in erythrocytes, SYBR Green DNA, 72 h; series mostly up to 28.7 µM
Outline: as §1

PAD = assay: as above; settings: P. falciparum in erythrocytes, SYBR Green DNA, 72 h; series mostly up to 28.7 µM
Outline: as §1

PC15 = assay: as above; settings: P. falciparum in erythrocytes, SYBR Green DNA, 72 h; series mostly up to 28.7 µM
Outline: as §1

PC26 = assay: as above; settings: P. falciparum in erythrocytes, SYBR Green DNA, 72 h; series mostly up to 28.7 µM
Outline: as §1

PC49 = assay: as above; settings: P. falciparum in erythrocytes, SYBR Green DNA, 72 h; series mostly up to 28.7 µM
Outline: as §1

SC27B = assay: as above; settings: P. falciparum in erythrocytes, SYBR Green DNA, 72 h; series mostly up to 28.7 µM
Outline: as §1

TAB109 = assay: as above; settings: P. falciparum in erythrocytes, SYBR Green DNA, 72 h; series mostly up to 28.7 µM
Outline: as §1

TAB113 = assay: as above; settings: P. falciparum in erythrocytes, SYBR Green DNA, 72 h; series mostly up to 28.7 µM
Outline: as §1

TAB165 = assay: as above; settings: P. falciparum in erythrocytes, SYBR Green DNA, 72 h; series mostly up to 28.7 µM
Outline: as §1

W2 = assay: as above; settings: P. falciparum in erythrocytes, SYBR Green DNA, 72 h; series mostly up to 28.7 µM
Outline: as §1

NC(=O)CCC1NC(=O)C(Cc2ccccc2)NC(=O)C(Cc2ccc(O)cc2)NC(=O)CCSSCC(C(=O)N2CCCC2C(=O)NC(CCCN=C(N)N)C(=O)NCC(N)=O)NC(=O)C(CC(N)=O)NC1=O (stereo not given)
inactive: Potency [1] | Potency [2] | Potency [3] | Potency [4] | Potency [5] | activity, negative = inhibition ([6]; parasite line A) 9.46% | activity, negative = inhibition ([6]; parasite line B) 7.06% | Potency (3D7) | Potency (7G8) | Potency (AA1029) | Potency (AS120) | Potency (ATS189) | Potency (ATS95) | Potency (C2A) | Potency (CP185) | Potency (CP191) | Potency (CP192) | Potency (CP194) | Potency (CP201) | Potency (CP203) | Potency (CP211) | Potency (CP215) | Potency (CP217) | Potency (CP237) | Potency (CP238) | Potency (CP247) | Potency (CP250) | Potency (CP252) | Potency (CP256) | Potency (CP260) | Potency (CP262) | Potency (CP265) | Potency (CP266) | Potency (CP268) | Potency (CP269) | Potency (CP286) | Potency (CP291) | Potency (CP297) | Potency (CP305) | Potency (CP315) | Potency (CP325) | Potency (CP329) | Potency (CP335) | Potency (DIV14) | Potency (DIV17) | Potency (DIV30) | Potency (Dd2) | Potency (ECU) | Potency (FAB9) | Potency (GB4) | Potency (HB3) | Potency (ICS) | Potency (JCK) | Potency (N140) | Potency (P93_24) | Potency (P94_40) | Potency (PAD) | Potency (PC15) | Potency (PC26) | Potency (PC49) | Potency (SC27B) | Potency (TAB109) | Potency (TAB113) | Potency (TAB165) | Potency (W2)

Source: PubChem BioAssay (NCATS)
